Assay results from PubChem BioAssay (Tox21).
Records with an inconclusive call do not appear. Activity calls are given as the source filed them. Calls come from the whole dose curve; as a rule, active = well fitted curve in the direction sought with a large enough effect in the repeat runs; inconclusive = weak or mixed curves; inactive = no such curve, though single readings can be large; an effect the other way counts as inactive or inconclusive.

Key:
[1] = molecular target: Cytochrome P450 2D6 (Homo sapiens) (UniProt P10635); assay: Cytochrome P450 Family 2 Subfamily D Member 6 (CYP2D6) small molecule antagonists: luciferase reporter qHTS assay (AID 1671196); note: nearly all actives have a fitted effect of over 50% in size; note: potency is the fitted concentration of half-maximal effect; for activity change, negative = inhibition: series mostly up to about 120 µM
Procedure, shortened: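 CYP2D6 activity was followed as luminescence from its luciferin product after a 1 h NADPH-driven reaction at room temperature. Enzyme-substrate mix and compound were pre-incubated for 10 min, and the signal was read 20 min after adding detection reagent.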

[2] = molecular target: Cytochrome P450 2C19 (Homo sapiens) (UniProt P33261); assay: Cytochrome P450 Family 2 Subfamily C Member 19 (CYP2C19) small molecule antagonists: luciferase reporter qHTS assay (AID 1671197); note: nearly all actives have a fitted effect of over 65% in size; note: potency is the fitted concentration of half-maximal effect; for activity change, negative = inhibition: series mostly up to about 120 µM
Procedure, shortened: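 Light output is proportional to CYP2C19 activity: proluciferin substrate is converted to luciferin, then detected by a luciferin detection reagent that also stops the 1 h, 37C NADPH-driven reaction. Ketoconazole serves as positive control.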

[3] = molecular target: Cytochrome P450 2C9 (Homo sapiens) (UniProt P11712); assay: Cytochrome P450 Family 2 Subfamily C Member 9 (CYP2C9) small molecule antagonists: luciferase reporter qHTS assay (AID 1671198); note: nearly all actives have a fitted effect of over 50% in size; note: potency is the fitted concentration of half-maximal effect; for activity change, negative = inhibition: series mostly up to about 120 µM
Procedure, shortened: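 Enzyme-substrate mix preincubated with compound 10 min at room temperature; reaction started with NADPH regeneration solution, 1 h 37C. Luminescent luciferin product read after 20 min detection reagent.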

[4] = molecular target: Voltage-gated inwardly rectifying potassium channel KCNH2 (Homo sapiens) (UniProt Q12809); assay: Human Ether-a-go-go-Related Gene (hERG) channel small molecule antagonists: fluorescence cell-based qHTS assay (AID 1671200);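 note: hERG-expressing U2OS cells given a thallium stimulus after FluxOR II dye loading; series mostly up to about 77 µM; nearly all actives have a fitted effect of over 50% in size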
Procedure, shortened: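 hERG-U2OS cells plated overnight at 37 C, loaded with FluxOR II dye 1 h at RT in dark; after 10 min, thallium stimulus added. Fluorescence (480/540 nm) read kinetically for 2 min at 1 s intervals.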

[5] = molecular target: Cytochrome P450 3A4 (Homo sapiens) (UniProt P08684); assay: Cytochrome P450 Family 3 Subfamily A Member 4 (CYP3A4) small molecule antagonists: luciferase reporter qHTS assay (AID 1671201); note: nearly all actives have a fitted effect of over 50% in size; note: potency is the fitted concentration of half-maximal effect; for activity change, negative = inhibition: series mostly up to about 120 µM
Procedure, shortened: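 P450-Glo CYP3A4 luminescent assay: compounds preincubated 10 min at room temperature with enzyme and proluciferin substrate, NADPH regeneration added, 1 h room-temperature reaction, stopped with luciferin detection reagent; luminescence read after 20 min. Ketoconazole positive control.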

[6] = molecular target: Cytochrome P450 1A2 (Homo sapiens) (UniProt P05177); assay: Cytochrome P450 Family 1 Subfamily A Member 2 (CYP1A2) small molecule antagonists: luciferase reporter qHTS assay (AID 1671199); note: nearly all actives have a fitted effect of over 50% in size; note: potency is the fitted concentration of half-maximal effect; for activity change, negative = inhibition: series mostly up to about 120 µM
Procedure, shortened: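 Luminescence from luciferin formed by CYP1A2 from a proluciferin substrate, read 20 min after detection reagent. Compound was pre-incubated 10 min with enzyme-substrate, and reaction started with NADPH regeneration solution for 1 h at room temperature; furafylline control.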
% is set by controls: 0 for no effect and ±100 for the full control effect.

Chain of Cytochrome P450 2C19 (Homo sapiens) (P33261 whole entry, looked up): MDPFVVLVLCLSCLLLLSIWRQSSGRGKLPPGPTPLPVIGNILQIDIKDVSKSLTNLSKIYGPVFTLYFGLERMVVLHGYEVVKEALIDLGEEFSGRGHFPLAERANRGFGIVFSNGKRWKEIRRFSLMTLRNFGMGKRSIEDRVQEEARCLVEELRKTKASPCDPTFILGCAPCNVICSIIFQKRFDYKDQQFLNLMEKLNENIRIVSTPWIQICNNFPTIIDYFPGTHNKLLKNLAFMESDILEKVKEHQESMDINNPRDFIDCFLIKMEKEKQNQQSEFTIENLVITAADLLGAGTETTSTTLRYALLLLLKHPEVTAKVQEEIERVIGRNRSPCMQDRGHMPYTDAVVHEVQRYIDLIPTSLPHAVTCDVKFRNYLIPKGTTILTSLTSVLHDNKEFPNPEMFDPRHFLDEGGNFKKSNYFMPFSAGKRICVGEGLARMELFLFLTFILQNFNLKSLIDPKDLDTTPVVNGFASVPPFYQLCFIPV
Chain of Cytochrome P450 2C9 (Homo sapiens) (P11712 whole entry, looked up): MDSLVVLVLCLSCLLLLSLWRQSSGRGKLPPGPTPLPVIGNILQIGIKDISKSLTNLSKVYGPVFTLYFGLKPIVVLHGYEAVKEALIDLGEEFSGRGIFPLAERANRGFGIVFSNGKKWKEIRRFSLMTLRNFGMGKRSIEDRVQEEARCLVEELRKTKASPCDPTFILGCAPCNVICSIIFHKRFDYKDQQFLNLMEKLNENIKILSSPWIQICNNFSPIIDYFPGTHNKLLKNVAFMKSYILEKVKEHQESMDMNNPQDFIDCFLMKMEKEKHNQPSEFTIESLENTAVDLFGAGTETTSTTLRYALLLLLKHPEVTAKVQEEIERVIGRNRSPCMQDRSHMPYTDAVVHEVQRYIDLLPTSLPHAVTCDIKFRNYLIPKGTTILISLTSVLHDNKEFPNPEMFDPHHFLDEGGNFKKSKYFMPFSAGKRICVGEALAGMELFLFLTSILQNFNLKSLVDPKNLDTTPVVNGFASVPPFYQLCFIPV
Chain of Voltage-gated inwardly rectifying potassium channel KCNH2 (Homo sapiens) (Q12809 whole entry, looked up): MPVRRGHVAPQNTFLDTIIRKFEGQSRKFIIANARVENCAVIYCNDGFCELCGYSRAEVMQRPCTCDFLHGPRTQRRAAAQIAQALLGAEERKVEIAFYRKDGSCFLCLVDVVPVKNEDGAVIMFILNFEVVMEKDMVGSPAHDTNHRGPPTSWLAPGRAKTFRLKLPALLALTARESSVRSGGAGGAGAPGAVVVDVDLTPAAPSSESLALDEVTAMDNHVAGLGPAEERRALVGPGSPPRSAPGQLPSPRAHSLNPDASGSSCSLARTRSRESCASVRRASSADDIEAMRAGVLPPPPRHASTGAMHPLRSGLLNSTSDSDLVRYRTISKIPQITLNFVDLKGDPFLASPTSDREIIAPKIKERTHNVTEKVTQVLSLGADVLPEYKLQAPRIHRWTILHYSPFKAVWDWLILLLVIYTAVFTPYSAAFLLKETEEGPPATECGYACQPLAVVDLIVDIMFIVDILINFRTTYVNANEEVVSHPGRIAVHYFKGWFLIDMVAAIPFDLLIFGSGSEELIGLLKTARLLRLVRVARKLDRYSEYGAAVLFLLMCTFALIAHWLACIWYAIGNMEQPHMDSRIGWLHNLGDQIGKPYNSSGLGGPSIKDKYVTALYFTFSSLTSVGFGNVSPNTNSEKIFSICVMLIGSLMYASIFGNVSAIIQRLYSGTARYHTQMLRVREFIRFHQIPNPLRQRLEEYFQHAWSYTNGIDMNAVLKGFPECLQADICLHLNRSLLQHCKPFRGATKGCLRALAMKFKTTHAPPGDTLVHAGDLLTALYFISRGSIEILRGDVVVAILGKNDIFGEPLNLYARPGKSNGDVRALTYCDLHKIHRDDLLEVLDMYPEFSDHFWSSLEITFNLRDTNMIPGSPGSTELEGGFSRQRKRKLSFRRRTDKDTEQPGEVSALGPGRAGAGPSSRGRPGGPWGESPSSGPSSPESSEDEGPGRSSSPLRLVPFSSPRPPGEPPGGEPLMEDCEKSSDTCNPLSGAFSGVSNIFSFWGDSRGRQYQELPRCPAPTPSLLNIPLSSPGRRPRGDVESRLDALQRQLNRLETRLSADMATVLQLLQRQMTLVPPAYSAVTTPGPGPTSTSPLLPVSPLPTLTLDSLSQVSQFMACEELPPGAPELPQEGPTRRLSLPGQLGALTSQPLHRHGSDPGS
Chain of Cytochrome P450 2D6 (Homo sapiens) (P10635 whole entry, looked up): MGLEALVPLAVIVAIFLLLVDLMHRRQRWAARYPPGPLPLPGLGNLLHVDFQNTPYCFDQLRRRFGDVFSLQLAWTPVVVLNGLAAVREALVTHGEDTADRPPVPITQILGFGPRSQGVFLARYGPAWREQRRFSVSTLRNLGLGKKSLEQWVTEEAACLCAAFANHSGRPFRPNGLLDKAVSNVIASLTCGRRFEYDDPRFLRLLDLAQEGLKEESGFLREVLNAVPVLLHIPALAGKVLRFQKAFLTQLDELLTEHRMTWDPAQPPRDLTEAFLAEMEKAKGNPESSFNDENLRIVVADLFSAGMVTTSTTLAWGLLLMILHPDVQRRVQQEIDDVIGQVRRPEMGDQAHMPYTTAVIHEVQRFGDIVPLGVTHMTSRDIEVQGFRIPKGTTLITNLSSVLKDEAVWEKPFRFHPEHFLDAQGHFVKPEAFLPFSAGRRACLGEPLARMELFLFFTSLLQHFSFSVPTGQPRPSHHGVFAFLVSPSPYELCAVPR
Chain of Cytochrome P450 3A4 (Homo sapiens) (P08684 whole entry, looked up): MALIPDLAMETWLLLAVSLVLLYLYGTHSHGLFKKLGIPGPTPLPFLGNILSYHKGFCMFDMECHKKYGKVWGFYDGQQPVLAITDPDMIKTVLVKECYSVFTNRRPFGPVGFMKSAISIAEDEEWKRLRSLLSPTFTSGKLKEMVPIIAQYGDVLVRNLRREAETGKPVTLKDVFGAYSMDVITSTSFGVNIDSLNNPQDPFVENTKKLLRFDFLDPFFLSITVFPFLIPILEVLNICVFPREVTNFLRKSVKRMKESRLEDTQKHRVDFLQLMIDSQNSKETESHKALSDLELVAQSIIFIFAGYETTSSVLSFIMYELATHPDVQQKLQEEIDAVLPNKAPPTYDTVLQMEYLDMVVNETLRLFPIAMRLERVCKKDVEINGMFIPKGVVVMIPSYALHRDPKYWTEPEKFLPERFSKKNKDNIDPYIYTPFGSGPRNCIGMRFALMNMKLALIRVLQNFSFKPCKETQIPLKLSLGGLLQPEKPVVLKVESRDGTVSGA
Chain of Cytochrome P450 1A2 (Homo sapiens) (P05177 whole entry, looked up): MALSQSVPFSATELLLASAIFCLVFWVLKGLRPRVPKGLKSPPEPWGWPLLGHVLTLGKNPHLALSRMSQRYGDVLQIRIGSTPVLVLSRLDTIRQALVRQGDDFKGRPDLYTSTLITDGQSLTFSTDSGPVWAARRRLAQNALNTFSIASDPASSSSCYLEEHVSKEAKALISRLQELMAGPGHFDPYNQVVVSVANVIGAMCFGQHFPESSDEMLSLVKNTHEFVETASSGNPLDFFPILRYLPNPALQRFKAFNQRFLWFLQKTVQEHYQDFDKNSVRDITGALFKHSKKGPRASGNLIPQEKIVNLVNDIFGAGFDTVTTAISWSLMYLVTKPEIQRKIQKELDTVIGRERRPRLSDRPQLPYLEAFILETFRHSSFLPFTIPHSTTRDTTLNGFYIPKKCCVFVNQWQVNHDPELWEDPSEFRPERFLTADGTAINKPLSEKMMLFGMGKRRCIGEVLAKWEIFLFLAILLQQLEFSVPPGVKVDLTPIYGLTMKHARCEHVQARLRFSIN

O=C(Nc1ccc(Cl)c(Cl)c1)C1CC1
inactive: Potency [1] | Potency [4]
active: Potency [2] 11 µM | Potency [3] 30.9 µM

CCC(C)(CCC(C)C)C(=O)O (stereo unspecified)
active: Potency [1] 28.3 µM | Potency [3] 35.6 µM
inactive: Potency [2] | Potency [4] | Potency [5]

CNS(=O)(=O)CCc1ccc2[nH]cc(C3CCN(C)CC3)c2c1
active: Potency [1] 34.7 µM
inactive: Potency [2] | Potency [3] | Potency [4] | Potency [5]

CN1CCN(CC(=O)N2c3ccccc3C(=O)Nc3cccnc32)CC1
inactive: activity change, negative = inhibition [1] -4.49% [at 10.5 µM] | activity change, negative = inhibition [2] 8.9% [at 10.5 µM] | activity change, negative = inhibition [3] 2.89% [at 10.5 µM] | activity change, negative = inhibition [6] 13.2% [at 10.5 µM] | activity change, negative = inhibition [5] 4.83% [at 10.5 µM]

CCOc1cc([N+](=O)[O-])c(OCC)cc1N1CCOCC1
active: Potency [3] 7.96 µM | Potency [6] 1.78 µM
inactive: Potency [1] | Potency [2] | Potency [4] | Potency [5]

Oc1ccccc1-c1nnco1
inactive: Potency [1] | Potency [2] | Potency [3] | Potency [5]
active: Potency [6] 30.9 µM

COc1ccc(Br)c(C)c1
inactive: Potency [1] | Potency [3] | Potency [5]
active: Potency [2] 36 µM | Potency [6] 32 µM

C=C(C)C(=O)OCCN(CC)CC
inactive: Potency [1] | Potency [2] | Potency [3] | Potency [4] | Potency [5]
active: Potency [6] 35.5 µM

CC(=O)c1ccc2c(c1)Cc1ccccc1-2
inactive: Potency [1] | Potency [4] | Potency [5]
active: Potency [2] 20 µM | Potency [3] 12.6 µM | Potency [6] 1.79 µM

NS(=O)(=O)c1cc2c(cc1Cl)CN(C1CCCCC1)C2=O
inactive: Potency [1] | Potency [2] | Potency [3] | Potency [6] | Potency [4] | Potency [5]

OCCC(F)(F)C(F)(F)C(F)(F)C(F)(F)C(F)(F)C(F)(F)C(F)(F)C(F)(F)F
inactive: Potency [1] | Potency [2] | Potency [3] | Potency [6] | Potency [4] | Potency [5]

Cc1ccc(S(=O)(=O)O)c(C)c1
inactive: Potency [1] | Potency [2] | Potency [3] | Potency [6] | Potency [4] | Potency [5]

O=C(c1ccc(O)cc1)c1ccc(O)c(O)c1O
inactive: Potency [3] | Potency [4]
active: Potency [1] 40.1 µM | Potency [2] 40.1 µM

CCn1ccc(NS(=O)(=O)c2ccc(N)cc2)nc1=O
inactive: Potency [1] | Potency [2] | Potency [3] | Potency [6] | Potency [4] | Potency [5]

CC(=O)Nc1ccc(S(=O)(=O)Nc2ccc([N+](=O)[O-])cc2)cc1
active: Potency [2] 15.5 µM | Potency [3] 13.8 µM
inactive: Potency [1] | Potency [6] | Potency [4] | Potency [5]

CCOc1cc(NC(C)=O)ccc1C(=O)OC
inactive: Potency [1] | Potency [2] | Potency [3] | Potency [4] | Potency [5]
active: Potency [6] 5.49 µM

Cc1cccc(C)c1NC(=O)c1ccccc1C(=O)O
inactive: Potency [1] | Potency [2] | Potency [3] | Potency [6] | Potency [4] | Potency [5]

c1ccc2c(c1)ccc1c3ccccc3ccc21
active: Potency [6] 0.725 µM
inactive: Potency [1] | Potency [2] | Potency [3] | Potency [5]

Cc1cccc(OCC(O)CNC(C)(C)C)c1C (stereo unspecified)
inactive: Potency [2] | Potency [3] | Potency [4] | Potency [5]
active: Potency [1] 13.8 µM

O=S(O)(O)=S
inactive: activity change, negative = inhibition [1] -0.0268% [at 10.5 µM] | activity change, negative = inhibition [2] -17.3% [at 10.5 µM] | activity change, negative = inhibition [3] -6.3% [at 10.5 µM] | activity change, negative = inhibition [6] -12.3% [at 10.5 µM] | activity change, negative = inhibition [4] -2.48% [at 6.97 µM] | activity change, negative = inhibition [5] 0.412% [at 10.5 µM]

CC/C=C\CC1=C(C)CCC1=O
active: Potency [2] 63.3 µM | Potency [6] 31.7 µM
inactive: Potency [1] | Potency [3] | Potency [5]

Cc1ccccc1N=O
active: Potency [5] 36.5 µM
inactive: Potency [1] | Potency [2] | Potency [3] | Potency [4]

COc1cc2c(cc1OC)C(=O)CC2
inactive: Potency [1] | Potency [2] | Potency [3] | Potency [4] | Potency [5]
active: Potency [6] 27.5 µM

Cc1cc(C(C)(C)C)c(O)c(C)c1CC1=NCCN1
active: Potency [1] 1.55 µM
inactive: Potency [2] | Potency [3] | Potency [6] | Potency [5]

CC(C)=CCOC(=O)c1ccccc1
inactive: Potency [1] | Potency [2] | Potency [3] | Potency [4] | Potency [5]

BrCc1cccc(Oc2ccccc2)c1
active: Potency [1] 35.6 µM | Potency [2] 7.96 µM | Potency [3] 79.6 µM
inactive: Potency [4] | Potency [5]

C=CCCCCCCCCCCCC
inactive: Potency [1] | Potency [2] | Potency [3] | Potency [4] | Potency [5]

CC1(CO)CN(c2ccccc2)NC1=O (stereo unspecified)
inactive: Potency [4]
active: Potency [1] 28.3 µM | Potency [2] 20 µM | Potency [3] 25.2 µM | Potency [6] 35.6 µM | Potency [5] 31.7 µM

Cc1nc2n(c(=O)c1CCN1CCC(c3noc4cc(F)ccc34)CC1)CCC[C@H]2O
inactive: activity change, negative = inhibition [2] 18.1% [at 23.6 µM] | activity change, negative = inhibition [3] 0.924% [at 23.6 µM] | Potency [6] | activity change, negative = inhibition [5] 3.18% [at 23.6 µM]
active: Potency [1] 6.01 µM

CCOCCOC(=O)/C=C/c1ccc(OC)cc1
inactive: Potency [1] | Potency [5]
active: Potency [2] 34.7 µM | Potency [3] 13.8 µM | Potency [6] 7.76 µM
